Results published in ChEMBL document CHEMBL3988442, “University of Dundee, Small-Polar-MMV Screening Library” (2021).
For some assays here: Potency and affinity values are given separately.

Assays:
Parameters in all cases: scale not given: direction of the effect not stated beside the values
[1] = molecular target: Protein translocase subunit SecA (Escherichia coli (strain K12)) (UniProt P10408); assay: Assay to Identify E. coli SecA ATPase Inhibitors; assay type: functional; details: 30 µM
[2] = molecular target: T1, Ubiquitin-activating enzyme e1, putative (Leishmania donovani (strain BPK282A1)) (UniProt E9BSI1); assay: Leishmania donovani Ubiquitin Activating Enzyme (LdE1); assay type: functional; details: 30 µM
T1 sequence (whole entry): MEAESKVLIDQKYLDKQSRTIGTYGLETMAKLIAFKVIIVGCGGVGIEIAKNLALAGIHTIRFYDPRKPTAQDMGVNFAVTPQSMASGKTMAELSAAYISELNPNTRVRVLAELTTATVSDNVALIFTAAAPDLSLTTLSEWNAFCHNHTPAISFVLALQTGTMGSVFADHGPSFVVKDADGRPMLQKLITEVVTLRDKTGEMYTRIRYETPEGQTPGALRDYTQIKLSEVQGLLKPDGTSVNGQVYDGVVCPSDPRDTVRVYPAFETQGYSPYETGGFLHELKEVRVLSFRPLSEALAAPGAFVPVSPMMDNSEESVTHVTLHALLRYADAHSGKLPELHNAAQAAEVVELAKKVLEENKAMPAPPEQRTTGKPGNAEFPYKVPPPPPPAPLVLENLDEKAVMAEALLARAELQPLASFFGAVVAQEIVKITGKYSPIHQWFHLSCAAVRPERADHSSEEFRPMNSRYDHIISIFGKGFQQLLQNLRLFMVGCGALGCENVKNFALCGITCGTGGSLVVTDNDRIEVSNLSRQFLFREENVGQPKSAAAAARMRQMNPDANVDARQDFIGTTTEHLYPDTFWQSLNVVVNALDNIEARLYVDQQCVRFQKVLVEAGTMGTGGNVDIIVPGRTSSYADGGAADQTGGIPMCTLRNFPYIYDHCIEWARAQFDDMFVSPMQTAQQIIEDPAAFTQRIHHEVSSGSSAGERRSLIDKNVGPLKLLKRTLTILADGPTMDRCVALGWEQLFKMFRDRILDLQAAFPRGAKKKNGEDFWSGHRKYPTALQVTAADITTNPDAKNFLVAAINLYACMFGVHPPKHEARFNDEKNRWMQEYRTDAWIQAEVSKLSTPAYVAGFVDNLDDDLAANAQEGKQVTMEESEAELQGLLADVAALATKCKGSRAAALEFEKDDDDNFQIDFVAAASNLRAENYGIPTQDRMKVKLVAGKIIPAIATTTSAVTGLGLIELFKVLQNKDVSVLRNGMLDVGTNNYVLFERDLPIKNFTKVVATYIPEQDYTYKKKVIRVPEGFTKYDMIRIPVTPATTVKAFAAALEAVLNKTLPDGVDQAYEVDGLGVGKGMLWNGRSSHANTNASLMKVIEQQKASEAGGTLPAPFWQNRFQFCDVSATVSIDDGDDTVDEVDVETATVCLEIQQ

[3] = molecular target: Sialic acid-binding Ig-like lectin 9 (Homo sapiens) (UniProt Q9Y336); assay: Hs-Siglec9 ALPHAscreen SOP 20170721; details: 10 µM
Sialic acid-binding Ig-like lectin 9 (Homo sapiens), sequence (Q9Y336 whole entry): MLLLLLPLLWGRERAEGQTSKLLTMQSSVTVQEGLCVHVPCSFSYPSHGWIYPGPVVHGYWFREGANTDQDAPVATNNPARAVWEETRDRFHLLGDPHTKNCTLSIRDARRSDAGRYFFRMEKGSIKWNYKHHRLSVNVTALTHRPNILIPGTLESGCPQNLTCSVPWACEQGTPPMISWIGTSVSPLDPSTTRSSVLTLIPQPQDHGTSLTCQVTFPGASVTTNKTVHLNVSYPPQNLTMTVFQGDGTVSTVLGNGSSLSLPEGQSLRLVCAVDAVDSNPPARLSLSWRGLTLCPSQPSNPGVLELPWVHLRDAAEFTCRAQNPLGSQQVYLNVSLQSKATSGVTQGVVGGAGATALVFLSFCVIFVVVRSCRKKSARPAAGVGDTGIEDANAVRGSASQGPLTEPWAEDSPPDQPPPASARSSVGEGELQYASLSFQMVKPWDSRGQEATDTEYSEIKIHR

[4] = system: Trypanosoma cruzi; assay: Trypanosoma cruzi phosphomannomutase and mannose-1-phosphate guanylyltransferase assay; assay type: functional; details: 10 µM
[5] = molecular target: T2, Arginase-2, mitochondrial (Homo sapiens) (UniProt P78540); assay: in vitro enzyme assay to detect the production of urea directly proportional to the activity of Arginase II; assay type: functional; details: 33.3 µM; note: in the data most compounds retested in dose-response had high values
T2 sequence (whole entry): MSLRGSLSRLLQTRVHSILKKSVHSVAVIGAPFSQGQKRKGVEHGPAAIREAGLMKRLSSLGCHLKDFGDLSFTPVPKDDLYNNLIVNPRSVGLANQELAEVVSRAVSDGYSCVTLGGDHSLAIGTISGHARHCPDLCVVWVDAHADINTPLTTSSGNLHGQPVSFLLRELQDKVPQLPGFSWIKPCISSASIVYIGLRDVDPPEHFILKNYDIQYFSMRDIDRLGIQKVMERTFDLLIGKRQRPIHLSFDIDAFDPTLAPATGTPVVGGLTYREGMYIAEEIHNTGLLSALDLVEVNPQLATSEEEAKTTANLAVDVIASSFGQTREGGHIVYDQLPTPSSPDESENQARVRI

[6] = molecular target: T3, Proteasome subunit beta (Trypanosoma cruzi) (UniProt O96673); assay: Trypanosoma cruzi proteasome chymotrypsin-like activity (TcProtChymo) assay.; note: in the data most compounds retested in dose-response had high values; assay type: functional; details: 9.37 µM
T3 sequence (whole entry): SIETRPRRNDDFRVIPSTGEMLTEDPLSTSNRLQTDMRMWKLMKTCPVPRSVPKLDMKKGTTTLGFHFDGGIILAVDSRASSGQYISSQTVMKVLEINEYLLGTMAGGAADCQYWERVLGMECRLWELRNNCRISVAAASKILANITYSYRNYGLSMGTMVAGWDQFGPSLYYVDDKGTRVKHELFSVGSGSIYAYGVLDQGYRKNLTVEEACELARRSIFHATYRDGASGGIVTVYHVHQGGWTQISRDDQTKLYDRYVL

[7] = species on record: Homo sapiens; assay: To identify inhibition of the IFN signalling (Jak-Stat) pathway via expression of an eGFP reporter gene under the control of an IFN-stimulated response element (ISRE) containing MxA promoter.; assay type: functional; details: 30 µM
[8] = molecular target: T4, Tyrosyl-tRNA synthetase, putative (Trypanosoma cruzi (strain CL Brener)) (UniProt Q4DSP6); assay: Trypanosoma cruzi tyrosyl tRNA synthetase (TcYRS) _High Tyrosine SOP; assay type: functional; details: 30 µM; note: in the data most compounds retested in dose-response had high values
T4 sequence (whole entry): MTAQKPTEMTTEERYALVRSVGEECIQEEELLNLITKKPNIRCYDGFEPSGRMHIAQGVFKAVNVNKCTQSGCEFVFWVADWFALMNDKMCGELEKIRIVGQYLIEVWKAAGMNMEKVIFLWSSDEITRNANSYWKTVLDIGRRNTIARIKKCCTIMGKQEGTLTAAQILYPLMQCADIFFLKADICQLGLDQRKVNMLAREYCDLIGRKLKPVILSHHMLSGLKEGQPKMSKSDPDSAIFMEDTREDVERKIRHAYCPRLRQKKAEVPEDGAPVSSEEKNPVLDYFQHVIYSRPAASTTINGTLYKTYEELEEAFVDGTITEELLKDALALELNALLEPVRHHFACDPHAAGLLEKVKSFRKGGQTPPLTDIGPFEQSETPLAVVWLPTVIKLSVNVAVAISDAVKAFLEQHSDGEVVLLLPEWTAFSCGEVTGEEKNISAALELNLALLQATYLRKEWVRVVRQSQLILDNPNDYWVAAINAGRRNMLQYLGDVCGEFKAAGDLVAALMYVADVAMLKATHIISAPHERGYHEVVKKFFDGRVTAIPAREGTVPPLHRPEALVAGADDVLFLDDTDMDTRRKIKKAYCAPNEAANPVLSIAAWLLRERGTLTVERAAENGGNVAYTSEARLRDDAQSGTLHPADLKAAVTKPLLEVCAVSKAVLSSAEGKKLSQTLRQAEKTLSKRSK

[9] = molecular target: T4, Tyrosyl-tRNA synthetase, putative (Trypanosoma cruzi (strain CL Brener)); assay: Trypanosoma cruzi tyrosyl tRNA synthetase (TcYRS) SOP; assay type: functional; details: 30 µM
[10] = molecular target: Chromo domain-containing protein 1 (Saccharomyces cerevisiae (strain ATCC 204508 / S288c) (Baker's yeast)) (UniProt P32657); assay: ScCHD-1 Enzyme Inhibition Assay; assay type: functional; details: 30 µM; note: in the data most compounds retested in dose-response had high values
Chromo domain-containing protein 1 (Saccharomyces cerevisiae (strain ATCC 204508 / S288c) (Baker's yeast)), sequence (P32657 whole entry, the tested form may be a part): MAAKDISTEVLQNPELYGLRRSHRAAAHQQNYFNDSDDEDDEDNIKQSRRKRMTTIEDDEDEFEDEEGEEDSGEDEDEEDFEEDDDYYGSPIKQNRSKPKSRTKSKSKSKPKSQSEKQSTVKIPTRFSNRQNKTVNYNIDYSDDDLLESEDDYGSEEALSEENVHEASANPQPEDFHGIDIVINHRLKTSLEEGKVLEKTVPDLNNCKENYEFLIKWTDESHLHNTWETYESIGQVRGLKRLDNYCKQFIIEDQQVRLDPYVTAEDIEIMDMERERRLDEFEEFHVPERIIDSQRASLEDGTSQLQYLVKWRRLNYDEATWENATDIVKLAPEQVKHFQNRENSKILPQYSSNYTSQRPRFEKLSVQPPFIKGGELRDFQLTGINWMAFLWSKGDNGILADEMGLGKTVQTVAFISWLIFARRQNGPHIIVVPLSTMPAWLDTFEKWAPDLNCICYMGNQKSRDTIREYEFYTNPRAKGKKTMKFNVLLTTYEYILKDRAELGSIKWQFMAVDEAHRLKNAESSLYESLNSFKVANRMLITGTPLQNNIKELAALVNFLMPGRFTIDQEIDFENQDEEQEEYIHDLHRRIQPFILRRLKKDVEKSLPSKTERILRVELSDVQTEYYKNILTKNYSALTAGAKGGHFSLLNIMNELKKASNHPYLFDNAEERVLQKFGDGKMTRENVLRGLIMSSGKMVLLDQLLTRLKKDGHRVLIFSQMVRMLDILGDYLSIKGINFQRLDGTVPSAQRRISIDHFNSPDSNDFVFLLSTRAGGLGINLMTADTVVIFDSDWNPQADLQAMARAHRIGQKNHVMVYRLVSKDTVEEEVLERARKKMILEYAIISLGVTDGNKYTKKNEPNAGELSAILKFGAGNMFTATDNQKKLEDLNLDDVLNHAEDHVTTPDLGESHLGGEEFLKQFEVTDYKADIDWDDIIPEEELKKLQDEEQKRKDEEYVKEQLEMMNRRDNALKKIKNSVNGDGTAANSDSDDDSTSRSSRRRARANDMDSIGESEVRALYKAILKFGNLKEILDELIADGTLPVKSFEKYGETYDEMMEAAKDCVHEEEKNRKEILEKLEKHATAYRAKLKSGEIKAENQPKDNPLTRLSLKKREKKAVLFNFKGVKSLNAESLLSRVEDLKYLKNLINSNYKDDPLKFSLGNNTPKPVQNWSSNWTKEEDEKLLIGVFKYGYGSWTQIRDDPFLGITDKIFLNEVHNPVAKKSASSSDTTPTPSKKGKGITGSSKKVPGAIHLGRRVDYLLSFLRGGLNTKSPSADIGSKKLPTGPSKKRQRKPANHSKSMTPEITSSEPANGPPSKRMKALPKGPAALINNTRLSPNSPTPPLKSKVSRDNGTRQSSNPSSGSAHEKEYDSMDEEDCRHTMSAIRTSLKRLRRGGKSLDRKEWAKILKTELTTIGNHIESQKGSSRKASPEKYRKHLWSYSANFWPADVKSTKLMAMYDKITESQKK

Protein translocase subunit SecA (Escherichia coli (strain K12)), sequence (P10408 whole entry): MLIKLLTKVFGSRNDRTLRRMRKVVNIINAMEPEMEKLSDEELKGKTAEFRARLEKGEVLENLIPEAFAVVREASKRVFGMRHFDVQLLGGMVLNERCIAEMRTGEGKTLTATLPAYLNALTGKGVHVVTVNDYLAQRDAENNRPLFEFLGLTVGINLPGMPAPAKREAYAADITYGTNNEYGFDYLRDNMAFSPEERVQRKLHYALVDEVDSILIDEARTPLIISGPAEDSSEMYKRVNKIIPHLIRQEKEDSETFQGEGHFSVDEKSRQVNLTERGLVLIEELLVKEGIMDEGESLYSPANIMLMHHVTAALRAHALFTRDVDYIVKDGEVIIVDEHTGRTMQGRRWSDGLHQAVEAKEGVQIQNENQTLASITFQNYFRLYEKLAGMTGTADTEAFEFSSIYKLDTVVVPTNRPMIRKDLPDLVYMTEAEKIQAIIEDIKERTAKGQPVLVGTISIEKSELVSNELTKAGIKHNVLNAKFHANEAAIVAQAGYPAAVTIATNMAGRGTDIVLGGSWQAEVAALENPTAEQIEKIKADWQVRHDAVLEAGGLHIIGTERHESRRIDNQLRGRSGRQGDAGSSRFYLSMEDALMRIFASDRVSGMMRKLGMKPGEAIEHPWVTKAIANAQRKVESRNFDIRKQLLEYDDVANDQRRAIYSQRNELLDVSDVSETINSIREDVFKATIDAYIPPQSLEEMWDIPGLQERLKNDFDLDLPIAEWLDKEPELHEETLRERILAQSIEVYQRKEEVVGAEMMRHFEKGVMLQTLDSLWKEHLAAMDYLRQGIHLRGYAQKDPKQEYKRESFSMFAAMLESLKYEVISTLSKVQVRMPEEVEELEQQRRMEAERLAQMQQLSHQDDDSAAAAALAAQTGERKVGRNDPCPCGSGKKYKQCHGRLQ

Structure (SMILES)	Percent Effect [1]	Percent Effect [2]	Percent Effect [3]	Percent Effect [4]	Percent Effect [5]	Percent Effect [6]	Percent Effect [7]	Percent Effect [8]	Percent Effect [9]	Percent Effect [10]
CCOC(=O)N1CCN(C(=O)c2ccc3ccn(C)c3c2)CC1	-3.31%	0%	29%	7.47%	-8.74%	11.6%	9.78%	4.79%	7.32%	5.11%
Cc1ccc(N2CCC3(CCCN(C(=O)c4cccnc4)C3)C2)nn1 (stereo not given)	-10.1%	1.3%	11%	-3.41%	0.405%	16.1%	2.17%	0.526%	-10.3%	0.442%
CC(C)c1cc(N2CCC(CCC(=O)NC3CC3)CC2)n2nccc2n1	-2.45%	5.41%	2.79%	-0.097%	2.45%	9.76%	7.29%	4.79%	12.2%	-3.08%
C1CC(CN2CCOCC3(CCN(C4CCOCC4)C3)C2)CCO1 (stereo not given)	-5.96%	9.09%	-7.57%	6.13%	-6.88%	13.7%	3.41%	6.84%	10.3%	0.2%
Cc1cc(C(=O)NCc2ccnc(N3CCN(C)CC3)c2)c(C)s1	-2.97%	-28.2%	-3.6%	-0.657%	3.69%	3.67%	-0.506%	8.13%	20.5%	-3.48%
CN(C)C(=O)CN1C(=O)CCC12CCN(Cc1ccc(F)cc1)CC2	-1.87%	22.1%	-5.35%	0.188%	3.2%	18.1%	14%	9.66%	15%	-11.4%
COc1ncccc1C(=O)N1CCn2c(COCC3CC3)cnc2C1C (stereo not given)	-3.37%	3.9%	-3.01%	1.07%	-1.62%	8.21%	-16%	4.74%	7.69%	1.11%
Cn1ccc(CN2CCCC2c2ccc3c(c2)OCCCO3)cc1=O (stereo not given)	-1.37%	7.69%	-4.76%	1.78%	6.56%	18.2%	22%	9.09%	20.5%	-1.67%
CCn1ccnc1CN1CCCN(C(=O)c2cccc(C#N)c2)CC1	0.122%	2.56%	-6.11%	7.79%	7.38%	0.939%	9.49%	1.44%	1.21%	1.21%
Cc1nc(C2CCCN(C(=O)COCc3ccccc3Cl)C2)no1 (stereo not given)	1.44%	-8%	4.56%	-1.81%	6.21%	-7.72%	10.8%	-1.58%	-5.13%	3.49%
Fc1ccc(-c2n[nH]cc2-c2ccnc(NCCN3CCCC3)n2)cc1	-1.15%	8%	-4.6%	-8.23%	-7.98%	15.3%	5.44%	-5.79%	0%	-21.2%
O=C(NCCn1nc2ccccn2c1=O)c1cccc2[nH]ncc12	-1.51%	20.5%	-7.98%	6.29%	-3.69%	21.9%	13.6%	4.31%	22.9%	-8.5%
Cn1cccc1-c1cc(C(=O)N2CC(c3cccnc3)C2)[nH]n1	-12.9%	2.7%	4.47%	-2.81%	1.05%	5.65%	32.9%	-1.6%	0%	0.144%
O=C(c1ccco1)N1C[C@H]2CCCN(Cc3cccs3)[C@H]2C1	-3.68%	14.3%	-9.29%	-4.58%	-2.02%	15.1%	28.2%	3.68%	7.69%	-4.26%
Cc1ccc(S(=O)(=O)N2CCOc3ccccc32)cc1C(=O)O	-0.902%	-5.13%	-13.7%	-1.03%	1.23%	11.5%	1.07%	-7.18%	6.02%	-6.35%
CN(C)CCN1CCCC12CCN(C(=O)c1cccn1C)CC2	-4.21%	-1.3%	2.81%	2.04%	-2.02%	0.618%	-20.1%	-0.526%	-2.56%	4.29%
COCCC(=O)N1CCn2c(COCC3CC3)cnc2C1C (stereo not given)	-9.04%	1.3%	6.82%	-3.6%	-3.24%	4.33%	-4.92%	0.526%	5.13%	-2.88%
Cc1cnn(CC2CCCN2C(=O)c2ccc3nnc(C)n3c2)c1 (stereo not given)	-1.55%	-5.13%	-9.94%	1.03%	2.87%	4.01%	8.47%	-2.39%	-3.61%	-5.71%
COCCN1CCCC12CCN(C(=O)CC1CCCC1)CC2	-1.94%	-3.9%	0.315%	2.44%	0%	-0.0858%	16.7%	5.8%	12.5%	-2.58%
O=C(CSC1CCc2ccccc2NC1=O)NCCO (stereo not given)	-0.348%	13.5%	0.884%	1.84%	-3.15%	15.6%	25.1%	5.85%	14.6%	-1.22%
